Experimental findings from PubChem BioAssay AID1851 (National Center for Advancing Translational Sciences (NCATS), 2009) are described below.

SMILES strings stand for the structures. In all, about 16,000 compounds went through this assay and about 2,600 (16%) were called active. About 20% were inconclusive and are not listed. A selection follows. Values without a mark were called inactive. Calls come from the whole dose curve; as a rule, active = well fitted curve in the direction sought with a large enough effect; inconclusive = small, poorly fitted or top-dose-only effect, or effect the other way; inactive = no such curve, though single readings can be large or run the other way.
% is set by controls: 0 for no effect and ±100 for the full control effect.

The target of this experiment is Cytochrome P450 2D6 (Homo sapiens) (UniProt P10635). Briefly: Cytochrome panel assay with activity outcomes. Particulars: recombinant CYP, pro-luciferin dealkylation, luminescence, p450-cyp2d6; series mostly up to 57.1 µM.
Chain of Cytochrome P450 2D6 (Homo sapiens) (P10635 whole entry, looked up): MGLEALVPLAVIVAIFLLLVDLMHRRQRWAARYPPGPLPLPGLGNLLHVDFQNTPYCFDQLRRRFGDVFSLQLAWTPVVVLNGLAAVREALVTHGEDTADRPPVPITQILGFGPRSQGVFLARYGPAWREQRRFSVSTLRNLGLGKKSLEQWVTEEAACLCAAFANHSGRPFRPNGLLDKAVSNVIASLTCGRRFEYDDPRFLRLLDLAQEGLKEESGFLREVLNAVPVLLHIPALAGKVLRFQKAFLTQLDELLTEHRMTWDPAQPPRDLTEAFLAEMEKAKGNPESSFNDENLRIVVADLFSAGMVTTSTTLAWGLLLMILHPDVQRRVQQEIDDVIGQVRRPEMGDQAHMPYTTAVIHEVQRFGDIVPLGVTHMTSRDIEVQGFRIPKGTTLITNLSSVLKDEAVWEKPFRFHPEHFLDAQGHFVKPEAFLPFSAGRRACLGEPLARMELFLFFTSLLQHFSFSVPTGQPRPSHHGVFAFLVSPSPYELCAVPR
Take `COc1ccc(CC(NC(C)=O)C(=O)NC2CCN(C(=O)Nc3ccc(Cl)cc3)CC2)cc1OC` (centres undefined): the AC50 – broadly, the concentration giving half of the maximal activity seen – is “inactive”.
As to `COc1ccc(Oc2ncc3ncc(=O)n(C)c3n2)cc1`, the AC50 result is “inactive”.
Consider `O=C(O)[C@@H]1CCCN1`, for which the activity, negative = inhibition is -2.04% [at 11.4 µM].
Still for that read-out and setting: in the case of `CC(C)(C)N1C(=O)[C@H]2[C@H]3[C@H](O)[C@H](O)C/C(=N/NC(=O)OCc4ccccc4)[C@@H]3CC[C@@H]2C1=O` it was -18.8% [at 11.4 µM].
For the compound `COc1ccc2oc(-c3ccc(C)c(NC(=O)c4ccc(N5CCOCC5)c([N+](=O)[O-])c4)c3)nc2c1`, the AC50 result is “inactive”.
On the same count and under the same terms, in the case of `CN(C)c1ccc(-c2nc(N(C)C)c3ccccc3n2)cc1` it was 7.94 µM (active); in that of `O=C(NCc1ccccc1)C(c1ccncc1)N(C(=O)c1csnn1)C1CC1` (centres undefined), “inactive”; in that of `COc1ncc2nc(-c3cn(C)c4ccccc34)c(=O)n(-c3ccccc3)c2n1`, “inactive”.
On to `FC(F)(F)c1ccccc1-c1cncnc1NCc1cccs1`, for which the AC50 was 15.8 µM (active).
On to `O=C(Nc1cccc(F)c1)N1CCCC2(CCN(S(=O)(=O)c3ccccc3)CC2)C1`, for which the AC50 was 12.6 µM (active).
The same measure, in the same setting: in the case of `CC(C)(C)CC(C)(C)c1ccc(OCOCCOCCO)c(Cc2cc(C(C)(C)CC(C)(C)C)cc(Cc3cc(C(C)(C)CC(C)(C)C)ccc3OCOCCOCCO)c2OCOCCOCCO)c1` it was “inactive”; in that of `C/C(=N\NC(=O)c1[nH]c2c([N+](=O)[O-])cc(C)cc2c1-c1ccccc1)c1cccnc1`, “inactive”; in that of `CCN(CC)C(=O)c1ccc(O)c(OC)c1`, “inactive”.
Still for that read-out and setting: the result for `Fc1cc2nc(-c3ccncc3)[nH]c2cc1F` reads 12.6 µM (active); that for `CC1(C)CC(=O)C2=C(C1)Nc1cc3c(cc1C2c1ccc(F)cc1)OCO3` (centres undefined), 7.08 µM (active); that for `O=[N+]([O-])c1cccc(/C(=N/N=C/c2ccccc2Br)C23CN4CN(CN(C4)C2)C3)c1`, “inactive”.
Still for that read-out and setting: the result for `CCCCn1c(SCC(N)=O)nc2ccc(N3CCOCC3)cc2c1=O` reads “inactive”.
For `COc1ccc(-n2c(=O)c(-c3ccccc3)nc3cnc(N4CCNCC4)nc32)cc1`, the AC50 result was “inactive”.
As for `Cc1ccc(Sc2nc(-c3ccccc3)ccc2C#N)cc1`, the AC50 result was “inactive”.
On the same count and under the same terms, the result for `CC(=O)Nc1cccc(NC(=O)C2CCCN2C(=O)Nc2ccccc2C)c1` (centres undefined) reads “inactive”; that for `O=C(NC1CCCCC1)C1CC=CCC1C(=O)OCC(Cl)=C(Cl)Cl` (centres undefined), “inactive”.
Turning to `COc1ccc(CN2C(=O)CN(C3CCCCCC3)C(=O)C2c2ccc(OC)c(OC)c2)cc1` (centres undefined), the AC50 entry was “inactive”.
On the same count and under the same terms, the result for `O=c1oc2ccccc2cc1-c1csc(NN=C2CCCCC2)n1` reads 2.82 µM (active); that for `O=C(O)COc1ccc(OCCNC[C@@H](O)COc2ccccc2)cc1`, “inactive”.
In the case of `O=C(O)c1nc(-c2ccccc2)[nH]c1C(=O)O`, the activity, negative = inhibition was -20.9% [at 11.4 µM].
Same read-out and setting: in the case of `O=C(O)c1ccccc1-c1ccccc1C(=O)Nc1ccc2c(c1)[nH]c(=O)c1ccccc12` it was -5.23% [at 11.4 µM].
Regarding `Cc1ccc(C(=O)NC(=S)N2CC(C)OC(C)C2)cc1[N+](=O)[O-]` (centres undefined), the AC50 result was “inactive”.
On the same count and under the same terms, in the case of `c1ccc2sc(NC3=NCN(C4CCCCCC4)CN3)nc2c1` it was 1 µM (active); in that of `Cc1ccc(C(=O)NC(=S)NCC(=O)c2ccccc2)cc1`, “inactive”.
